Measurements: PubChem BioAssay (Tox21)
Results filed as inconclusive are left out. A number with no mark means an inactive call. Activity calls are given as the source filed them. Calls come from the whole dose curve; as a rule, active = well fitted cell-killing curve with a large enough effect in the repeat runs; inconclusive = weak or mixed curves, or effect the other way; inactive = no such curve, though single readings can be large or run the other way.

experiment: qHTS assay to identify small molecule antagonists of the retinoid-related orphan receptor gamma (ROR-gamma) signaling pathway - cell viability counter screen (AID 1159520); conditions: Tet-on RORgamma CHO cells viability, ATP luminescence, 16 h; series mostly up to 92.4 µM; activity, negative = cytotoxicity: at the top concentration; note: nearly all actives have a fitted effect of over 50% in size
In short: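 Tet-on ROR gamma CHO cells were given compounds for 2 hr, then doxycycline hyclate at 1 uM final, and incubated 16 hr at 37 C. Viability was measured as ATP content by CellTiter-Glo luminescence.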
% is set by controls: 0 for no effect and ±100 for the full control effect.

| Structure (SMILES) | activity, negative = cytotoxicity | Potency |
| --- | --- | --- |
| COc1ccc(C(=O)c2c(C)n(CCN3CCOCC3)c3ccccc23)cc1 | -1.17% [at 42.5 µM] |  |
| O=C(N/N=C/c1ccc([N+](=O)[O-])o1)c1cc([N+](=O)[O-])cc([N+](=O)[O-])c1O | -0.181% [at 42.5 µM] |  |
| Oc1cccc(Cl)c1 | 0.169% |  |
| Cc1ccccc1 | 2.67% |  |
| O=C(NC(=O)c1cc(F)c(F)cc1Cl)Nc1cc(F)ccc1N1CCC(C(=O)O)CC1 | -1.63% [at 42.5 µM] |  |
| O=C(Cc1ccccc1)c1ccccc1 | 0.285% |  |
| CCOP(=S)(S)OCC | -10.3% |  |
| C[C@]12C=CC3=C4CCC(=O)C=C4CC[C@H]3[C@@H]1CC[C@@H]2O |  | inactive |
| CCCC[N+](CCCC)(CCCC)CCCC | 1.82% |  |
| CCCCC(CC)CO[N+](=O)[O-] (configuration not stated) | -6.07% |  |
| O=C(O)c1cc(Cl)ccc1Cl | -14% |  |
| Nc1ccccc1C(=O)OCCc1ccccc1 |  | inactive |
| CCCSP(=S)(OCC)Oc1ccc(SC)cc1 (configuration not stated) | -18.3% |  |
| CC(Oc1cccc(Cl)c1)C(=O)O (configuration not stated) | -1.16% |  |
| Nc1c(Br)cc(Br)c2c1C(=O)c1ccccc1C2=O | -2.6% [at 19 µM] |  |
| C=CC(=O)NC(C)(C)CC(C)=O | 2.06% |  |
| CCCBr | -2.39% |  |
